# ALDH1A1 inh = inhibitors of human aldehyde dehydrogenase 1A1; Purified ALDH1A1, NADH fluorescence, propionaldehyde substrate; P00352; actives 7.3% (n = 220,000); Potency, µM (series often up to 75.3 µM), usual class: inhibitors; AID 1030; active means well fitted inhibition curve with a large enough effect, not every such curve was filed as active; inconclusive means small, poorly fitted or top-dose-only effect, or another doubt; inactive means no such curve, though single readings can be large or run the other way
# IMPase cell inh = IMPase inhibition in cells; CHO-M1 cells, IP1 accumulation, HTRF TR-FRET ratio; inhibition (IP1 accumulation), % at 46.1 µM; 120,000 tested, under 10 active; AID 901; active means well fitted curve in the direction sought with a large enough effect in the signal ratio, not every such curve was filed as active; inconclusive means small, poorly fitted or top-dose-only effect, or a change in a side signal; inactive means no such curve, though single readings can be large or run the other way; the % refers to the signal ratio;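 further: cells stimulated with carbachol in lithium chloride buffer; higher means more IMPase inhibition seen as more IP1 and lower FRET ratio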
#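 Cellular IMPase inhibition is scored as a rise in cytosolic IP1, detected by competitive TR-FRET between d2-labelled IP1 and a europium anti-IP1 antibody. M1-expressing CHO cells were stimulated with carbachol for 30 min at 37C, with lithium (50 mM LiCl) present in the buffer.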
# HPGD inh = HPGD (human) dehydrogenase inhibition; Potency, µM, actives largely listed as inhibitors; P15428; AID 894; actives 4.3% (n = 150,000); purified HPGD, NADH fluorescence kinetic, PGE2 substrate; active means well fitted inhibition curve with a large enough effect, not every such curve was filed as active; inconclusive means small, poorly fitted or top-dose-only effect, or another doubt; inactive means no such curve, though single readings can be large or run the other way
#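 NADH formation kinetics: reaction with 30 uM PGE2 and 1 mM NAD+ (final), 20 nM enzyme, Tris-HCl pH 8 with Tween 20, after 15 min compound preincubation at room temperature. Fluorescence change, last versus first of five reads.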
# IMPase Li cell = IMPase inhibition in cells with lithium potentiation | CHO-M1 cells, IP1 TR-FRET (IP-One), carbachol + lithium | Potency, µM (series often up to 59.4 µM), usual class: inhibitors | actives 0.35% (n = 210,000) | AID 1457;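 further: IP1 builds up when IMPase is blocked and the TR-FRET signal falls; nearly all actives have a fitted effect of over 50% in size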
#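 Test compounds were applied to CHO-M1 cells previously cultured for 16–30 h at 2000 per well. A small lithium amount accompanied them; after 30 min at 37C, IP1 was quantified by TR-FRET.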
# NPSR antag = blocks cAMP signaling of the human neuropeptide S receptor; AID 1461; Potency, µM (top dose mostly 38.3 µM), actives largely listed as inhibitors; Q6W5P4; CHO-NPSR cells, cAMP TR-FRET, antagonist mode; actives 1% (n = 220,000); further: nearly all actives have a fitted effect of over 50% in size
# Target sequence (Q6W5P4 whole entry, looked up): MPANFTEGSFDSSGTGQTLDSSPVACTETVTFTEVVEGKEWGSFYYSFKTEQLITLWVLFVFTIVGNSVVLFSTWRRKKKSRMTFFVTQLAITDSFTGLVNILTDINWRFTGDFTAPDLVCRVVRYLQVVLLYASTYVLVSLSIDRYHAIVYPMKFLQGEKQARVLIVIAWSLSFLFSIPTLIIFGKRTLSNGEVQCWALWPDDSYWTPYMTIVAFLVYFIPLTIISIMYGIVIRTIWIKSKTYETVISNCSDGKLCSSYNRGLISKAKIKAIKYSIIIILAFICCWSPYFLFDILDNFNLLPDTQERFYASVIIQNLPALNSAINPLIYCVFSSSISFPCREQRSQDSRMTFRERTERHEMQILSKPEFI
# 12-hLO inh = inhibitors of human 12-lipoxygenase (ALOX12); Potency, µM (titrated, usually from 57.1 µM), actives largely listed as inhibitors; purified 12-hLO, xylenol orange hydroperoxide absorbance; P18054; actives 0.12% (n = 150,000); AID 1452; further: nearly all actives have a fitted effect of over 55% in size
#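 Hydroperoxide formation by human 12-lipoxygenase from 40 uM arachidonic acid was followed colorimetrically via ferric-xylenol orange complex, using the 573/405 nm absorbance ratio. Enzyme concentration was 150 nM, with 30 min reaction at room temperature.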
# Numbers stand for hits; 0 = inactive; ? = inconclusive; - = not tested or not shown; [ ] = dose if it differs, or a comment. Most compounds without a hit are left out; they make up all but 8.9% or so of the library. Unless noted, the call rests on the fitted dose curve; in most records, active means well fitted curve in the direction sought with a large enough effect; inconclusive means small, poorly fitted or top-dose-only effect, or another doubt; inactive means no such curve, though single readings can be large; an effect the other way counts as inactive or inconclusive.
SMILES,ALDH1A1 inh,IMPase cell inh,HPGD inh,IMPase Li cell,NPSR antag,12-hLO inh
O=C(O)/C=C/c1coc2ccccc2c1=O,0,-,0,0,0,0
COCC(=O)Nc1ccccc1-c1ccccc1,0,-,-,0,0,-
CCOc1cc(C2Nc3cccc4cccc(c34)N2)ccc1O,20µM,0,0,0,0,0
CCN(CC)CC(=O)NC12CC3CC(CC(C3)C1)C2,0,0,0,0,0,0
CCOc1ccccc1N1C(=O)c2ccc(C(=O)Nc3cccnc3)cc2C1=O,0,0,0,0,0,0
Cc1cc(=O)n(-c2ccc(O)cc2)[nH]1,0.79µM,0,0,0,0,0
O=C(CSc1ccc(-c2cccs2)nn1)NCc1ccccc1Cl,0,?,32µM,0,0,0
COc1ccccc1N1C(=O)CC(Sc2nc(C)cc(C)n2)C1=O (stereo not drawn),0,0,0,0,0,0
CCCN1C(=O)c2ccc(C(=O)NCc3ccco3)cc2C1=O,6.31µM,0,0,0,0,0
Cc1cccn2c(=O)c(C=O)c(N3CCCCCC3)nc12,11µM,0,0,0,0,0
O=C(NC(=S)Nc1cccc2ncccc12)c1ccccc1,14.1µM,-,-,0,0,-
N/C(=N\N=C\c1ccc2c(c1)OCO2)SC1CC(=O)N(c2ccc(C(=O)O)cc2)C1=O (stereo not drawn),?,-,-,0,0,-
CC(=O)c1cccc(NC(=O)C2C(c3ccccc3)C2(Cl)Cl)c1 (stereo not drawn),0,-,-,0,0,-
CCC(Oc1ccccc1)C(=O)Nc1ccccn1 (stereo not drawn),2.8µM,0,0,0,0,0
CC1CCCCN1C(=O)CSc1nc(C2CC2)nc2c1cnn2-c1ccccc1 (stereo not drawn),11µM,0,?,0,?,0
Cc1ccc(NC(=O)c2cc(N3C(=O)C4CC=CCC4C3=O)ccc2N2CCOCC2)cc1Cl (stereo not drawn),28.2µM,0,0,0,?,0
N#Cc1c(NC(=O)Cn2nc(C(F)(F)F)c3c2CCCC3)sc2c1CCC2,7.94µM,0,8.91µM,0,0,0
CCOC(=O)c1c(NC(=O)CS(=O)(=O)c2cn(CC)c3ccccc23)sc2c1CCCCC2,10µM,-,0,0,0,0
O=C(O)c1cc(NN=C2CCN(Cc3ccccc3)CC2)ccc1Cl,-,-,-,-,0,-
O=C(Cn1ncc(Cl)c(Cl)c1=O)c1ccc(Cl)cc1,8.9µM,-,0,0,0,0
NC(=O)c1ccc(-n2c(CCC(=O)O)ccc2-c2cccs2)cc1,3.16µM,-,-,0,0,-
CCOc1ccc(C(=O)N2CCN(c3cccc(C)c3C)CC2)cc1,0,0,0,0,?,0
CCO[C@@H]1OC(C(=O)N2CCN(Cc3ccccc3)CC2)=C[C@H](c2ccc(Br)cc2)[C@H]1CCCO,?,-,-,0,?,-
O=C(O)/C=C/C(=O)Nc1nccs1,0,-,-,-,0,-
O=C(O)CSc1ccc2ccccc2n1,0,?,0,7.1µM,0,0
SMILES,ALDH1A1 inh,IMPase cell inh,HPGD inh,IMPase Li cell,NPSR antag,12-hLO inh
Clc1ccc(-c2nnc3n2CCCC3)cc1Cl,0,0,31.6µM,0,0,0
CCS(=O)(=O)Nc1cccc(C2=NN(S(=O)(=O)c3ccc(F)cc3)C(c3cccs3)C2)c1 (stereo not drawn),?,-,0,0,0,0
CC#CC(=O)N1CCC(CCc2ccccc2)(C(=O)OCC)CC1,0,-,-,0,0,-
CN(C)CCCN(Cc1cc2cc3c(cc2[nH]c1=O)OCO3)C(=S)NCc1ccco1,?,-,-,0,0,-
O=C(Nc1nc2c(ccc3ccccc32)s1)c1ccco1,0,0,0,0,0,0
COc1ccc(-n2cc(-c3ccc(OC)c(OC)c3)[nH]c2=S)cc1,?,-,-,0,0,-
COc1ccc(S(=O)(=O)NCCSCc2ccco2)cc1Cl,20µM,0,0,0,0,0
COC(=O)c1coc(-c2ccc(C)cc2)c1C(=O)OC,22.4µM,0,0,0,0,0
COc1cc(NS(=O)(=O)c2ccc(F)cc2)c(OC)cc1NC(C)=O,7.94µM,0,0,0,0,0
O=C(NCc1ccccn1)c1ccc(NC(=O)c2ccco2)cc1,?,0,14.1µM,0,0,0
CC1(C)CC2(CCO1)OC(=O)CC2C(=O)Nc1c(Cl)cccc1Cl (stereo not drawn),-,-,-,-,0,-
